# Measurements published in PubChem BioAssay AID1159580 (chemical genetic matrix, 2015).
# The campaign covered roughly 5,500 compounds. About 2,000 (36%) were called active. Inconclusive results (about 18%) are left out. This is one part of the list. A number with no mark means an inactive call. Rule as the data show it: active = normalized growth mostly below about 0.91 (no sharp cut-off); inconclusive = no clear call, values can overlap the other calls; inactive = mostly above about 0.92.
# Experiment: chemical genetic growth profiling, strain panel (AID 1159580);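 also: tested at 20 µM; growth read once vehicle control cultures reached saturation at 30 °C; 1 = growth at the plate median or of vehicle wells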
# Conditions: growth OD
smiles,measurement,setting,value
O=c1cc(-c2ccccc2)oc2cc(O)c(O)c(O)c12,normalized growth,"S. cerevisiae deletion strains, locus YKL009W, strain mrt4, stronger effect = lower value",0.97
same,normalized growth,"S. cerevisiae deletion strains, locus YKL068W, stronger effect = lower value",0.855 (active)
same,normalized growth,"S. cerevisiae deletion strains, locus YKL085W, strain MDH1 (second series), stronger effect = lower value",0.84 (active)
same,normalized growth,"S. cerevisiae deletion strains, locus YKL085W, strain MDH1, stronger effect = lower value",0.84 (active)
same,normalized growth,"S. cerevisiae deletion strains, locus YKL160W, strain elf1, stronger effect = lower value",0.701 (active)
same,normalized growth,"S. cerevisiae deletion strains, locus YKL190W, strain CNB1, stronger effect = lower value",0.429 (active)
same,normalized growth,"S. cerevisiae deletion strains, locus YKR001C, strain vps1, stronger effect = lower value",0.376 (active)
same,normalized growth,"S. cerevisiae deletion strains, locus YKR026C, strain gcn3, stronger effect = lower value",0.572 (active)
same,normalized growth,"S. cerevisiae deletion strains, locus YKR091W, strain srl3, stronger effect = lower value",0.763 (active)
same,normalized growth,"S. cerevisiae deletion strains, locus YLL001W, strain dnm1, stronger effect = lower value",0.482 (active)
same,normalized growth,"S. cerevisiae deletion strains, locus YLL026W, stronger effect = lower value",0.57 (active)
same,normalized growth,"S. cerevisiae deletion strains, locus YLL041C, strain sdh2, stronger effect = lower value",0.649 (active)
same,normalized growth,"S. cerevisiae deletion strains, locus YLR027C, strain aat2, stronger effect = lower value",0.575 (active)
same,normalized growth,"S. cerevisiae deletion strains, locus YLR039C, strain RIC1, stronger effect = lower value",0.154 (active)
same,normalized growth,"S. cerevisiae deletion strains, locus YLR058C, strain SHM2, stronger effect = lower value",0.0829 (active)
same,normalized growth,"S. cerevisiae deletion strains, locus YLR102C, strain apc9, stronger effect = lower value",0.857 (active)
same,normalized growth,"S. cerevisiae deletion strains, locus YLR113W, strain HOG1, stronger effect = lower value",0.575 (active)
same,normalized growth,"S. cerevisiae deletion strains, locus YLR221C, strain rsa3, stronger effect = lower value",0.521 (active)
same,normalized growth,"S. cerevisiae deletion strains, locus YLR258W, strain gsy2, stronger effect = lower value",0.576 (active)
same,normalized growth,"S. cerevisiae deletion strains, locus YLR262C, strain YPT6 (second series), stronger effect = lower value",0.303 (active)
same,normalized growth,"S. cerevisiae deletion strains, locus YLR262C, strain YPT6, stronger effect = lower value",0.375 (active)
same,normalized growth,"S. cerevisiae deletion strains, locus YLR268W, strain sec22, stronger effect = lower value",0.176 (active)
same,normalized growth,"S. cerevisiae deletion strains, locus YLR320W, strain mms22, stronger effect = lower value",0.418 (active)
same,normalized growth,"S. cerevisiae deletion strains, locus YLR330W, strain CHS5, stronger effect = lower value",0.543 (active)
same,normalized growth,"S. cerevisiae deletion strains, locus YLR342W, strain FKS1 (second series), stronger effect = lower value",0.345 (active)
same,normalized growth,"S. cerevisiae deletion strains, locus YLR342W, strain FKS1, stronger effect = lower value",0.364 (active)
same,normalized growth,"S. cerevisiae deletion strains, locus YLR357W, strain rsc2, stronger effect = lower value",0.474 (active)
same,normalized growth,"S. cerevisiae deletion strains, locus YLR370C, strain arc18, stronger effect = lower value",0.427 (active)
same,normalized growth,"S. cerevisiae deletion strains, locus YLR371W, strain rom2, stronger effect = lower value",0.588 (active)
same,normalized growth,"S. cerevisiae deletion strains, locus YLR384C, strain iki3, stronger effect = lower value",0.327 (active)
same,normalized growth,"S. cerevisiae deletion strains, locus YLR418C, strain cdc73, stronger effect = lower value",0.303 (active)
same,normalized growth,"S. cerevisiae deletion strains, locus YML016C, strain PPZ1, stronger effect = lower value",0.399 (active)
same,normalized growth,"S. cerevisiae deletion strains, locus YML032C, strain rad52, stronger effect = lower value",0.165 (active)
same,normalized growth,"S. cerevisiae deletion strains, locus YML120C, strain ndi1, stronger effect = lower value",0.14 (active)
same,normalized growth,"S. cerevisiae deletion strains, locus YML124C, strain tub3, stronger effect = lower value",0.424 (active)
same,normalized growth,"S. cerevisiae deletion strains, locus YMR058W, strain fet3, stronger effect = lower value",0.223 (active)
same,normalized growth,"S. cerevisiae deletion strains, locus YMR078C, strain ctf18, stronger effect = lower value",0.547 (active)
same,normalized growth,"S. cerevisiae deletion strains, locus YMR125W, strain sto1, stronger effect = lower value",0.802 (active)
same,normalized growth,"S. cerevisiae deletion strains, locus YMR129W, stronger effect = lower value",0.568 (active)
same,normalized growth,"S. cerevisiae deletion strains, locus YMR205C, strain PFK2, stronger effect = lower value",0.294 (active)
same,normalized growth,"S. cerevisiae deletion strains, locus YMR223W, strain ubp8, stronger effect = lower value",0.464 (active)
same,normalized growth,"S. cerevisiae deletion strains, locus YMR231W, strain pep5, stronger effect = lower value",0.398 (active)
same,normalized growth,"S. cerevisiae deletion strains, locus YMR263W, strain SAP30, stronger effect = lower value",0.207 (active)
same,normalized growth,"S. cerevisiae deletion strains, locus YMR307W, strain GAS1, stronger effect = lower value",0.456 (active)
same,normalized growth,"S. cerevisiae deletion strains, locus YNL067W, strain RPL9B, stronger effect = lower value",0.401 (active)
same,normalized growth,"S. cerevisiae deletion strains, locus YNL071W, strain lat1, stronger effect = lower value",0.675 (active)
same,normalized growth,"S. cerevisiae deletion strains, locus YNL128W, strain TEP1, stronger effect = lower value",0.387 (active)
same,normalized growth,"S. cerevisiae deletion strains, locus YNL153C, strain GIM3, stronger effect = lower value",0.215 (active)
same,normalized growth,"S. cerevisiae deletion strains, locus YNL183C, strain NPR1, stronger effect = lower value",0.634 (active)
same,normalized growth,"S. cerevisiae deletion strains, locus YNL209W, strain ssb2, stronger effect = lower value",0.185 (active)
same,normalized growth,"S. cerevisiae deletion strains, locus YNL233W, strain BNI4, stronger effect = lower value",0.502 (active)
same,normalized growth,"S. cerevisiae deletion strains, locus YNL248C, strain rpa49, stronger effect = lower value",0.633 (active)
same,normalized growth,"S. cerevisiae deletion strains, locus YNL250W, strain rad50, stronger effect = lower value",0.76 (active)
same,normalized growth,"S. cerevisiae deletion strains, locus YNL271C, strain bni1, stronger effect = lower value",0.774 (active)
same,normalized growth,"S. cerevisiae deletion strains, locus YNL298W, strain CLA4, stronger effect = lower value",0.756 (active)
same,normalized growth,"S. cerevisiae deletion strains, locus YNL307C, strain MCK1, stronger effect = lower value",0.517 (active)
same,normalized growth,"S. cerevisiae deletion strains, locus YNL322C, strain KRE1 (second series), stronger effect = lower value",0.187 (active)
same,normalized growth,"S. cerevisiae deletion strains, locus YNL322C, strain KRE1, stronger effect = lower value",0.241 (active)
same,normalized growth,"S. cerevisiae deletion strains, locus YNR049C, strain mso1, stronger effect = lower value",0.714 (active)
same,normalized growth,"S. cerevisiae deletion strains, locus YNR052C, strain pop2, stronger effect = lower value",0.122 (active)
same,normalized growth,"S. cerevisiae deletion strains, locus YOL006C, strain TOP1, stronger effect = lower value",0.136 (active)
same,normalized growth,"S. cerevisiae deletion strains, locus YOL012C, strain htz1",0.269
same,normalized growth,"S. cerevisiae deletion strains, locus YOL147C, strain pex11, stronger effect = lower value",0.187 (active)
same,normalized growth,"S. cerevisiae deletion strains, locus YOR001W, strain rrp6, stronger effect = lower value",0.325 (active)
same,normalized growth,"S. cerevisiae deletion strains, locus YOR061W, strain CKA2, stronger effect = lower value",0.545 (active)
same,normalized growth,"S. cerevisiae deletion strains, locus YOR069W, strain VPS5, stronger effect = lower value",0.617 (active)
same,normalized growth,"S. cerevisiae deletion strains, locus YOR070C, strain gyp1, stronger effect = lower value",0.782 (active)
same,normalized growth,"S. cerevisiae deletion strains, locus YOR080W, strain dia2, stronger effect = lower value",0.105 (active)
same,normalized growth,"S. cerevisiae deletion strains, locus YOR083W, strain WHI5, stronger effect = lower value",0.618 (active)
same,normalized growth,"S. cerevisiae deletion strains, locus YOR106W, strain vam3, stronger effect = lower value",0.221 (active)
same,normalized growth,"S. cerevisiae deletion strains, locus YOR136W, strain idh2, stronger effect = lower value",0.557 (active)
same,normalized growth,"S. cerevisiae deletion strains, locus YOR144C, strain elg1, stronger effect = lower value",0.202 (active)
same,normalized growth,"S. cerevisiae deletion strains, locus YOR184W, strain ser1, stronger effect = lower value",0.314 (active)
same,normalized growth,"S. cerevisiae deletion strains, locus YOR231W, strain MKK1, stronger effect = lower value",0.68 (active)
same,normalized growth,"S. cerevisiae deletion strains, locus YOR265W, strain rbl2, stronger effect = lower value",0.507 (active)
same,normalized growth,"S. cerevisiae deletion strains, locus YOR270C, strain vph1, stronger effect = lower value",0.169 (active)
same,normalized growth,"S. cerevisiae deletion strains, locus YOR290C, strain snf2, stronger effect = lower value",0.0825 (active)
same,normalized growth,"S. cerevisiae deletion strains, locus YOR316C, strain cot1, stronger effect = lower value",0.738 (active)
same,normalized growth,"S. cerevisiae deletion strains, locus YPL051W, strain arl3, stronger effect = lower value",0.328 (active)
same,normalized growth,"S. cerevisiae deletion strains, locus YPL055C, strain LGE1, stronger effect = lower value",0.443 (active)
same,normalized growth,"S. cerevisiae deletion strains, locus YPL078C, strain atp4, stronger effect = lower value",0.144 (active)
same,normalized growth,"S. cerevisiae deletion strains, locus YPL106C, strain sse1, stronger effect = lower value",0.582 (active)
same,normalized growth,"S. cerevisiae deletion strains, locus YPL240C, strain hsp82, stronger effect = lower value",0.671 (active)
same,normalized growth,"S. cerevisiae deletion strains, locus YPL241C, strain CIN2, stronger effect = lower value",0.57 (active)
same,normalized growth,"S. cerevisiae deletion strains, locus YPL256C, strain CLN2, stronger effect = lower value",0.693 (active)
same,normalized growth,"S. cerevisiae deletion strains, locus YPR119W, strain clb2, stronger effect = lower value",0.802 (active)
same,normalized growth,"S. cerevisiae deletion strains, locus YPR141C, strain kar3, stronger effect = lower value",0.849 (active)
same,normalized growth,"S. cerevisiae deletion strains, locus YPR163C, strain tif3, stronger effect = lower value",0.659 (active)
same,normalized growth,"S. cerevisiae deletion strains, locus YPR167C, strain met16, stronger effect = lower value",0.564 (active)
same,normalized growth,"S. cerevisiae deletion strains, strain wtn01, stronger effect = lower value",0.349 (active)
same,normalized growth,"S. cerevisiae strains, strain wild type, stronger effect = lower value",0.268 (active)
